Measured values published in the supplement of paper PMC12350171.
Structures can show the parent of a compound that is named as a salt. Values without a mark were called inactive.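 The calls were made as follows: active = AUC significantly below DMSO controls by Student t-fit with adjusted P under 0.01; inactive = not significantly reduced.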

system: Haemophilus parainfluenzae; assay: growth AUC normalised to DMSO control (fraction of control); higher = less growth inhibition, active = hit call of the paper; settings: 20 µM
How it was run: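 Hemin and NAD were added to the medium for Haemophilus parainfluenzae. All pathogens, after two anaerobic passages, were inoculated at a starting OD578 of 0.01 into pre-reduced mGAM plates with 20 μM compound and 1% DMSO under breathable seals, and OD578 was read hourly for 24 h in three biological replicates. AUC of each growth curve was obtained with the trapezoidal rule up to the exponential-to-stationary transition and normalised to DMSO controls from the same plate.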

Row | SMILES | growth AUC normalised to DMSO control
1 | CN(C)CCOC(c1ccc(Cl)cc1)c1ccccn1 (configuration not stated) [Carbinoxamine maleate salt] | 1.08
2 | CN1CC2c3ccccc3Oc3ccc(Cl)cc3C2C1 (configuration not stated) [Asenapine maleate] | 0.851 (active)
3 | CC(C)(C)c1ccc(C(O)CCCN2CCC(C(O)(c3ccccc3)c3ccccc3)CC2)cc1 (configuration not stated) [Terfenadine] | 0.88
4 | CC(Cc1cccc(C(F)(F)F)c1)NCCOC(=O)c1ccccc1 (configuration not stated) [Benfluorex] | 0.93
5 | CN1CCCCC1CCN1c2ccccc2Sc2ccc([S+](C)[O-])cc21 (configuration not stated) [Mesoridazine besylate] | 0.987
6 | CCC1(c2ccccc2)C(=O)NCNC1=O [Primidone] | 0.953
7 | CCC[C@@H]1C[C@@H](C(=O)N[C@@H]([C@H]2O[C@H](SC)[C@H](O)[C@@H](O)[C@H]2O)[C@H](C)Cl)N(C)C1 [Clindamycin hydrochloride] | 0.0463 (active)
